The list is not random: actives were taken first. Their share in the collection is about 3.3%.
AmpC no deterg = AmpC beta-lactamase inhibition without detergent. P00811. AmpC nitrocefin hydrolysis, absorbance 480 nm, 0.0001% Triton. Potency, µM (highest dose often 57.1 µM), inactives show at the highest dose activity change, negative = inhibition, actives largely listed as inhibitors. hit rate 0.52% among 330,000;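 also: plate controls were no compound for no effect and no enzyme for full effect; nearly all actives have a fitted effect of over 20% in size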
Target sequence (P00811 whole entry, looked up): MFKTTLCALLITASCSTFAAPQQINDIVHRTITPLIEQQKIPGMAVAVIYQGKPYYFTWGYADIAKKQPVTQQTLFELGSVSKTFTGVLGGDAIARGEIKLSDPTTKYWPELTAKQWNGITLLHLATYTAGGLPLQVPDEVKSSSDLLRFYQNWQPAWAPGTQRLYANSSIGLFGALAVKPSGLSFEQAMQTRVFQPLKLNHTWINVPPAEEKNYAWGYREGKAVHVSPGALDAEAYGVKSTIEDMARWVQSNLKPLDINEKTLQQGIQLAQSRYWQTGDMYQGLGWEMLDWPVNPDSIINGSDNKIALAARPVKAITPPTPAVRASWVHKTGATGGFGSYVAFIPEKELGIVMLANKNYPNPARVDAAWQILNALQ
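20 mM phosphate pH 7.0 + 0.01% (detergent screen) or 0.0001% Triton X-100; 5.3 nM AmpC reagent; cpd preinc 15 min RT; nitrocefin (800 uM stock) to start; A480 q20 s × 4 min; Activity was normalised to no-enzyme and no-compound control wells.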
Sm TGR inh = blocks Schistosoma mansoni thioredoxin glutathione reductase; purified TGR, DTNB reduction, TNB absorbance 405 nm; Potency, µM (titrated, usually from 114 µM), inactives show top-dose activity change, negative = inhibition, usual class: inhibitors; hit rate 3% among 360,000; AID 485364; also: nearly all actives have a fitted effect of over 60% in size
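Kinetic colorimetric format: TGR-catalysed, NADPH-driven DTNB reduction monitored via TNB absorbance. Enzyme dispensed at 20 nM; compound exposure 15 min at room temperature before reaction start.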
AmpC inh detg = inhibitors of E. coli AmpC beta-lactamase with detergent; P00811; AmpC hydrolysis of nitrocefin, absorbance 480 nm, 0.01% Triton; Potency, µM (top dose mostly 114 µM), inactives show at the highest dose activity change, negative = inhibition, actives largely listed as inhibitors; hit rate 0.041% among 370,000; AID 485294;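 also: 0% = no-compound wells and -100% = no-enzyme wells; nearly all actives have a fitted effect of over 25% in size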
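AmpC (5.3 nM in the dispensed reagent) in 20 mM phosphate pH 7.0 with 0.01% (detergent screen) or 0.0001% Triton X-100 was preincubated with compounds for 15 min at room temperature. Nitrocefin was then added from an 800 uM solution, and hydrolysis was followed at 480 nm.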
The depositor's hits bear a star; ? = inconclusive; . = no result shown; [ ] = dose if it differs, or a comment. Calls follow the shape of the dose curve; as a rule, active = well fitted curve in the direction sought with a large enough effect; inconclusive = small, poorly fitted or top-dose-only effect, or another doubt; inactive = no such curve, though single readings can be large; an effect the other way counts as inactive or inconclusive. Unless noted, % is scaled to controls: 0 for no effect and ±100 for the full control effect; potency is read from the fitted curve at half-maximal effect.

SMILES	AmpC no deterg	Sm TGR inh	AmpC inh detg
CC(=O)c1ccc(OCC(=O)N(C2CCCCC2)C2CCS(=O)(=O)C2)cc1 (configuration not stated)	1%	5%	-5%
CCN1C(=O)[C@H]2[C@@H](c3ccc(-c4ccc(Cl)c(Cl)c4)c(OC)c3)N3CCCC[C@@]3(C(=O)OC)[C@H]2C1=O	17%	.	.
CCOC(=O)c1ccc(NC(=O)c2c(NCc3cccc(OC)c3OC)sc3c2CCC3)cc1	.	4%	5%
Cc1nnc(Sc2cc(NCCCO)c([N+](=O)[O-])c3nonc23)s1	28µM*	0.32µM*	?
Cc1cc(C)cc(N2C(=O)CC(c3ccc(C(F)(F)F)cc3)C3=C2COC3=O)c1 (configuration not stated)	.	-1%	-1%
CCCCn1c(CNC(=O)CCC)nc2ccccc21	7.1µM*	5%	-12%
Cc1cc(C)cc(NC(=S)NC(=O)C2CC2)c1	-29%	13µM*	-3%
CCCNC(=O)Cn1nc(-c2ccc(C)c(C)c2)c2cnc3ccc(F)cc3c21	.	3%	19%
COC(=O)c1sc2nc(SCC(=O)N(C)c3ccccc3)n(N)c(=O)c2c1C	-16%	-3%	1%
CC(C)N=C1CC(C)(C)CC(=O)/C1=C(/O)CCCN1C(=O)c2ccccc2C1=O	48%	-1%	3%
CC(=O)c1ccc(NC(=O)CSc2nc(-c3cccc(F)c3)nc3c2c(=O)n(C)c(=O)n3C)cc1	.	0%	-5%
COC(=O)c1ccc(CS(=O)(=O)c2ccc(F)cc2)o1	-10%	22µM*	-14%
COc1ccccc1NC(=O)c1c(NCc2ccc(OC)c(OC)c2OC)sc2c1CCC2	.	2%	-9%
Oc1cc2c(cc1CN1CCN(c3ccccc3F)CC1)OCO2	-38%	1µM*	-14%
COc1cc(C#N)c(NC(=O)CN2CCC(C(N)=O)CC2)cc1OC	-1%	8%	5%
C[C@@H]1CN(C(=O)c2ccc(OC3CCN(S(=O)(=O)N(C)C)CC3)cc2)C[C@H](C)O1	50%	-24%	-2%
Cc1cc(C)cc(NCc2cc(=O)oc3cc(-c4ccccc4)c(O)cc23)c1	-53%	-7%	?
O=S(=O)(c1ccc(F)c(F)c1)N1CCN(CCc2ccccc2)CC1	11%	0%	-8%
Cc1nn(C)c(C(=O)N/N=C/c2ccccn2)c1[N+](=O)[O-]	15%	-6%	-2%
Cn1c2c(c(=O)n(C)c1=O)C(c1ccccc1F)C(C#N)=C(N)O2 (configuration not stated)	31%	-21%	5%
Cc1ccc(NC(=S)NCc2ccc3c(c2)OCO3)cc1	-33%	-12%	?
N#Cc1ccc2c(c1)C[C@]1(c3ccsc3)Oc3c(c(=O)oc4ccccc34)C2O1	5µM*	7.1µM*	-3%[22.9 µM]
COCCNC(=O)c1ccc(CS(=O)(=O)c2c(Cl)cccc2Cl)o1	-42%	50µM*	-6%
CCCN(CCC)C(=O)CC(c1ccc(F)cc1)c1ccco1 (configuration not stated)	84%	11µM*	-19%
COc1ccc(C[C@H]2CN3C(=NC[C@@H]3Cc3ccc(O)cc3)N2CCNC(=O)c2ccc(C)c(Br)c2)cc1	20%	-2%	5%
SMILES	AmpC no deterg	Sm TGR inh	AmpC inh detg
Cn1cc(C(=O)NCc2ccccc2)c(=O)c2cc(S(=O)(=O)N3CCOCC3)ccc21	.	-1%	2%
Cc1ccc(/C=C/C(=O)NCCc2cccc(Cl)c2)o1	-25%	2.5µM*	-7%
O=[N+]([O-])c1ccc(CNCc2cc(Cl)ccc2O)cc1	3.2µM*	-27%	-4%
C=CCn1c(CNC(=O)c2ccccc2F)nnc1SCC(=O)NC(C)c1ccccc1 (configuration not stated)	8%	0%	0%
CCn1c(CNc2cccc(C(F)(F)F)c2)n[nH]c1=S	-4%	-2%	-6%
O=C(NCCO)Nc1ccc2nc(-c3ccco3)c(-c3ccco3)nc2c1	47%	.	-11%
Oc1c(Br)cc(Br)cc1Br	-11%	-23%	4%
COc1ccc(CNC(=O)c2cnc3sc(N4CCOCC4)nn3c2=O)cc1	.	-12%	-8%
CCOc1ccc(-n2c(CCC(=O)O)ccc2-c2ccc(Br)cc2)cc1	.	?	9%
Cc1ccc(C2=CC(=O)C[C@H](c3ccc(Cl)cc3)C2)cc1	-10%	-11%	-3%
O=C(CSc1n[nH]c(-c2ccco2)n1)N1c2ccccc2Sc2ccccc21	-45%	35µM*	-2%
